# Pf Dd2 growth: P. falciparum Dd2 growth inhibitors, primary screen, SYBR Green fluorescence, single dose replicates. 72 h; hits give low values. hit rate 2.3% among 94,000. activity change, % at 10 µM. AID 1159554, 2015; in the data active = activity change below about -80%; inconclusive = no clear call, values can overlap the other calls
# Tcruzi prolif: T. cruzi intracellular proliferation inhibitors, primary screen, cell-based, beta-gal Tulahuen parasites, NIH3T3 host, luminescence; T. cruzi beta-gal in NIH3T3, GalScreen luminescence, 90 h; inhibition, % at 8.34 µM; hit rate 5.9% among 77,000; AID 624255, 2012;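 active = mean inhibition above about 93%, with at least 55% of replicates each passing it, limit read from the data, passing the limit was not always enough; inconclusive = only one of those two conditions holds; inactive = neither condition holds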
# C diff HTS: C. difficile growth inhibitors, primary screen, HTS. Clostridium difficile clinical isolate growth, OD600, 24 h; hits give low values. growth activity, negative = inhibition, % at 16 µg/mL (by protocol). hit rate 0.25% among 86,000. AID 1259249, 2017;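 active = mean growth activity at or below -80% and every replicate also at or below -80%; inconclusive = mean at or below -80% but some replicate above -80%; inactive = mean growth activity above -80%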;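 note: 0% = DMSO wells and -100% = levofloxacin 16 µg/mL wells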
# * marks the source's active call; other numbers are inactive results; u = inconclusive; x = no result given; ! = a repeat was not active. Sampled rows, rich in hits. Any-hit rate of the full collection: about 6.7%.
SMILES,Pf Dd2 growth,Tcruzi prolif,C diff HTS
C[C@H](CO)N1C[C@H](C)[C@@H](CN(C)S(=O)(=O)c2ccccc2)Oc2ccc(NC(=O)c3ccncc3)cc2CC1=O,5.2,x,-1.9
COc1cccc(-c2ccc3c(c2)[C@H]2[C@H](CCN2S(=O)(=O)c2ccccc2OC)[C@@H](CO)N3C)c1,-67.8,5.8,0.3
C#CCN([C@H](/C=C/C1CC1)[C@@H](O)Cc1ccccc1)[C@@H]1C(=O)N2[C@@H]1SC(C)(C)[C@@H]2C(=O)OC,x,x,-2.5
Cc1ccc(S(=O)(=O)N(C)C[C@H]2OCCCC[C@H](C)Oc3ccc(NC(=O)Nc4ccccc4)cc3C(=O)N([C@@H](C)CO)C[C@H]2C)cc1,-91.0*,-17.3,8.6
COCC(=O)N1CCCCN2[C@H](CO)[C@@H](c3ccc(C#Cc4ccccc4)cc3)[C@H]2C1,53.4,35.9,-9.2
C[C@H](CO)N1C[C@H](C)[C@@H](CN(C)Cc2ccc(-c3ccccc3)cc2)Oc2ccc(NC(=O)Nc3ccccc3)cc2C1=O,-3.9,20.8,4.4
Cc1ccccc1S(=O)(=O)NCC[C@H]1CC[C@@H](NC(=O)C2CCOCC2)[C@H](CO)O1,1.6,-24.6,x
C[C@@H]1CN([C@H](C)CO)C(=O)c2cc(NC(=O)C3CC3)ccc2O[C@@H]1CN(C)S(=O)(=O)c1ccc(F)cc1,13.3,26.5,-1.1
CC(C)CC#Cc1ccc2c(c1)O[C@@H](CN(C)Cc1ccc(F)cc1)[C@H](C)CN([C@@H](C)CO)S2(=O)=O,-33.0,36.3,4.5
Cc1ccc(S(=O)(=O)N(C)C[C@@H]2OCCCC[C@@H](C)Oc3ccc(NC(=O)Nc4ccccc4)cc3C(=O)N([C@H](C)CO)C[C@@H]2C)cc1,-85.9*,45.0,10.3
CN(C)C(=O)c1ccc(-c2ccc(C3[C@@H]4CN(S(=O)(=O)c5ccc(F)cc5)C[C@H]3N4)cc2)cc1 (stereo partly specified),-20.9,x,-12.0
C[C@H]1CN([C@@H](C)CO)C(=O)c2cccc(NC(=O)CCCCCC(=O)Nc3ccccc3N)c2O[C@H]1CN(C)Cc1ccc(C(F)(F)F)cc1,-85.4*,x,7.4
CO[C@@H]1CN(C)C(=O)c2ccc(NC(=O)c3nc4ccccc4s3)cc2OC[C@@H](C)N(Cc2cncnc2)C[C@H]1C,-65.9,x,x
O=S(=O)(c1ccccc1)N1C[C@@H]2N[C@H](C1)C2c1ccc(-c2ccc(F)cc2)cc1 (stereo partly specified),-84.5*!,x,9.0
C[C@H](CO)N1C[C@H](C)[C@H](CN(C)Cc2ccccc2)Oc2cc(Br)ccc2S1(=O)=O,-34.4,89.5,6.1
CC(C)CC#Cc1ccc2c(c1)O[C@@H](CN(C)Cc1cccc(F)c1)[C@@H](C)CN([C@H](C)CO)S2(=O)=O,-44.2,69.0,22.3
O=C(Nc1ccc(F)cc1)N1CCCCN2[C@H](C1)[C@@H](c1ccc(-c3ccncc3)cc1)[C@@H]2CO,-2.2,67.2,-3.8
COc1ccc(NC(=O)Nc2ccc3c(c2)CC(=O)N([C@H](C)CO)C[C@H](C)[C@@H](CN(C)CC2CCCCC2)O3)cc1,-86.2*,79.4,-0.6
C[C@@H]1CN([C@@H](C)CO)C(=O)c2cc(NC(=O)Cc3cn(C)c4ccccc34)ccc2O[C@H]1CN(C)Cc1ccc(C(=O)Nc2ccccc2N)cc1,-85.5*,-36.5,x
C[C@@H]1CN([C@@H](C)CO)S(=O)(=O)c2ccc(-c3cccc(C(=O)N(C)C)c3)cc2O[C@H]1CN(C)Cc1ccc2c(c1)OCO2,-82.4*,x,-1.3
COc1ccc(NC(=O)N(C)C[C@H]2OCCCC[C@H](C)Oc3ccc(NC(=O)Nc4cccc5ccccc45)cc3C(=O)N([C@@H](C)CO)C[C@H]2C)cc1,-84.9*,-16.2,2.1
COc1ccc(CN(C)C[C@H]2OCCCC[C@@H](C)Oc3ccc(NC(=O)Nc4cccc5ccccc45)cc3C(=O)N([C@@H](C)CO)C[C@H]2C)cc1,-89.2*,122.4,-17.5
CO[C@@H]1CN(C)C(=O)c2cc(NC(=O)C3CCC3)ccc2OC[C@@H](C)N(Cc2ccncc2)C[C@H]1C,0.0,8.2,0.6
C[C@H]1CCCCO[C@@H](CN(C)Cc2ccc3c(c2)OCO3)[C@@H](C)CN([C@@H](C)CO)C(=O)c2cc(NC(=O)Cc3ccccc3)ccc2O1,-83.0*,109.4,-3.4
Cc1ccc(S(=O)(=O)N(C)C[C@@H]2OCCCC[C@H](C)Oc3ccc(NS(=O)(=O)c4ccc(Cl)cc4)cc3C(=O)N([C@H](C)CO)C[C@@H]2C)cc1,-46.0,108.0*,0.5
COc1ccc(-c2ccc3c(c2)O[C@@H](CN(C)Cc2ccccc2C(=O)O)[C@@H](C)CN([C@H](C)CO)S3(=O)=O)cc1,-40.5,-52.1,-4.3
COc1ccc(NC(=O)Nc2ccc3c(c2)C(=O)N([C@@H](C)CO)C[C@@H](C)[C@H](CN(C)Cc2ccc4c(c2)OCO4)OCCCC[C@@H](C)O3)cc1,-68.2,91.2,1.7
C[C@@H]1CN([C@H](C)CO)S(=O)(=O)c2ccc(-c3cccc(C(=O)N(C)C)c3)cc2O[C@@H]1CN(C)C(=O)Nc1ccc(F)cc1,-19.4,21.8,-2.5

# Source: PubChem BioAssay
